Compound activity as filed in PubChem BioAssay.
Only some compounds are listed: those with a hit (about 17% of all), similar ones and a draw of the others.
DT40 TDP1 no CPT = qHTS for Inhibitors of human tyrosyl-DNA phosphodiesterase 1 (TDP1): qHTS in cells in absence of CPT; AID 686978, 2013; DT40 Tdp1-/- hTDP1 cells, no CPT, ATP luminescence, 48 h; Potency, µM (titrated, usually from 46.2 µM), actives largely listed as inhibitors; actives 15% (n = 420,000); note: nearly all actives have a fitted effect of over 55% in size
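Growth of hTDP1-complemented DT40 Tdp1-knockout cells is measured by ATP luminescence after at least 48 hr compound exposure at 37 °C, with DMSO substituting for the 20 nM CPT used in the parallel screen.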
TGFb SMAD3 inh = TGF-b pathway inhibition. HepG2 CAGA-GFP TGF-b/SMAD3 reporter, GFP fluorescence, 18 h; TGF-beta stimulated, 500 pg/mL final. Potency, µM (titrated, usually from 46.1 µM), actives largely listed as inhibitors. actives 1.2% (n = 410,000); note: nearly all actives have a fitted effect of over 65% in size
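TGF-beta reporter screen: HEPG2 CAGA-GFP, 1% FBS, 500 pg/mL TGF-beta final, 18 h; per-cell GFP summed per well; curves fitted and categorized by class.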
S2 tox = reduces viability in counter-screen for ATXN expression inhibitors; Potency, µM (titrated, usually from 56.7 µM), hits mostly cytotoxic; S2 cells (HEK-293 line with an ATXN2-luciferase reporter) viability, CellTiter-Fluor protease fluorescence, 24 h; actives 0.49% (n = 400,000); note: nearly all actives have a fitted effect of over 40% in size
HepG2 tox = counter-screen for TGF-b inhibitors: cytotoxicity in HepG2 cells. HepG2 CAGA-GFP viability, ATP luminescence, 18 h. Potency, µM (highest dose often 46.1 µM), hits mostly cytotoxic. actives 0.76% (n = 410,000). AID 588856
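CellTiter-Glo luminescence gave cytotoxicity after 18 hours at 37 degrees C. The cells were HepG2 CAGA-GFP in 1% FBS DMEM, stimulated with 500 pg/mL TGF-beta after compound addition. %Activity was normalised to no-cell wells (complete cell-killing) and DMSO (no toxicity), and curves were fitted and classified.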
ATXN2 expr inh = ATXN2 expression inhibition | HEK-293 ATXN2-luciferase reporter, luminescence, 24 h | Potency, µM (series often up to 57 µM), hits mostly inhibitors | actives 0.72% (n = 360,000) | AID 1745845; note: nearly all actives have a fitted effect of over 55% in size
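ATXN2-luciferase reporter cells (luciferase flanked by upstream and downstream ATXN2 gene portions) were treated 24 h at 37 °C with compounds at up to 57 uM. SteadyGlo luminescence gave expression; GF-AFC fluorescence gave viability.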
TDP1 cell CPT = growth inhibition of DT40 Tdp1-/-;hTDP1 cells with camptothecin (screen for TDP1 inhibitors); AID 686979; Potency, µM (doses to about 46.2 µM), usual class: inhibitors; actives 12% (n = 420,000); chicken DT40 Tdp1-/-;hTDP1 cells + 20 nM CPT, ATP luminescence, 48 h; note: nearly all actives have a fitted effect of over 55% in size
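Chicken DT40 Tdp1-/- cells complemented with human TDP1, 400 cells/well, exposed to compounds plus 20 nM camptothecin for at least 48 h at 37 C; viability read as ATP content by CellTiter-Glo luminescence.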
Large screens that a line does not name were inactive; ! = a repeat was not active. Calls come from the whole dose curve; as a rule, active = well fitted curve in the direction sought with a large enough effect; inconclusive = small, poorly fitted or top-dose-only effect, or another doubt; inactive = no such curve, though single readings can be large; an effect the other way counts as inactive or inconclusive.

O=C(Oc1ccnc2cc(Cl)ccc12)N1CCCCCC1	DT40 TDP1 no CPT 23µM, TGFb SMAD3 inh inconclusive, TDP1 cell CPT inconclusive
CCOC(=O)C1(S(=O)(=O)c2ccc(Cl)cc2)CCN(Cc2ccc(Cl)cc2)CC1	DT40 TDP1 no CPT 18.4µM, TDP1 cell CPT 16.4µM
Cc1ccccc1-c1nc(NC(=O)CSc2ncnc3sc4c(c23)CCCC4)ns1	none (no result: S2 tox, ATXN2 expr inh)
CN(C)c1ccc(/C=C/c2c3c(nc4ccccc24)CCCC3)cc1	DT40 TDP1 no CPT inconclusive, TDP1 cell CPT inconclusive (no result: S2 tox, ATXN2 expr inh)
O=C(Nc1ccc2nc(SCC(=O)N3CCc4ccccc43)sc2c1)c1ccccc1	DT40 TDP1 no CPT 2.3µM, TDP1 cell CPT 5.8µM (no result: S2 tox, ATXN2 expr inh)
COc1ccc(N2C(=O)Cc3ccccc3C2=O)cc1	DT40 TDP1 no CPT 13µM, TDP1 cell CPT inconclusive
Cc1cccc(N2CCN(C(=O)CCCOc3ccccc3)CC2)c1C	DT40 TDP1 no CPT inconclusive, TDP1 cell CPT inconclusive
NS(=O)(=O)c1ccc(CCNC(c2ccccc2)c2ccccc2)cc1	DT40 TDP1 no CPT 23.1µM, TGFb SMAD3 inh inconclusive, TDP1 cell CPT inconclusive
O=C(NCc1ccc(OC(F)(F)F)cc1)c1ccc2c(c1)S(=O)(=O)c1ccccc1C2=O	DT40 TDP1 no CPT 14.6µM, TGFb SMAD3 inh inconclusive, TDP1 cell CPT 23.1µM
CNS(=O)(=O)Cc1ccc2[nH]cc(CCN(C)C)c2c1	DT40 TDP1 no CPT 4.6µM!, TDP1 cell CPT 5.8µM!
Cc1ccsc1CN(Cc1ccco1)C(=O)c1ccc(Cl)cc1	DT40 TDP1 no CPT 13µM, TGFb SMAD3 inh inconclusive, TDP1 cell CPT 16µM (no result: S2 tox, ATXN2 expr inh)
COC(=O)/C=c1\sc2ncnn2c1=O	DT40 TDP1 no CPT 13µM, TDP1 cell CPT 5.8µM
CC1(OC(=O)C2CCCC2)C(=O)C=C2C=C(c3ccsc3)N(CCc3c[nH]c4ccccc34)C=C2C1=O (centres undefined)	DT40 TDP1 no CPT inconclusive, TDP1 cell CPT 20.6µM
CC1=CCC2C(=O)N(c3ccc4ccccc4n3)C(=O)C2C1 (centres undefined)	none
CCN(CC)C(=O)C1CCN(S(=O)(=O)c2ccc3oc4ccccc4c3c2)CC1	DT40 TDP1 no CPT 16µM, S2 tox inconclusive, TDP1 cell CPT 21µM
CCOC(=O)C1=C(COC(=O)Cc2ccc(OC)c(OC)c2)NC(=O)NC1C (centres undefined)	S2 tox inconclusive
CCc1cnc2ccccc2c1/C=C/c1ccc(N(C)C)cc1	DT40 TDP1 no CPT inconclusive, TGFb SMAD3 inh inconclusive, TDP1 cell CPT inconclusive (no result: S2 tox, ATXN2 expr inh)
O=C1C(Cc2ccccc2)Nc2ncnc(N3CCc4ccccc4C3)c2N1Cc1ccccc1 (centres undefined)	DT40 TDP1 no CPT 16µM, S2 tox inconclusive, TDP1 cell CPT inconclusive
CCOC(=O)N1C(=O)[C@@](c2ccc(Cl)cc2)(C(C)C)N1C(=O)OCC	DT40 TDP1 no CPT inconclusive, TGFb SMAD3 inh inconclusive, HepG2 tox 15.8µM, ATXN2 expr inh inconclusive, TDP1 cell CPT 20.6µM (no result: S2 tox)
C=CCN(c1ccc(OC)cc1)S(=O)(=O)c1ccc(Cl)c(C(=O)OCC(=O)c2c(N)n(C)c(=O)n(C)c2=O)c1	DT40 TDP1 no CPT inconclusive, S2 tox inconclusive, TDP1 cell CPT inconclusive
C=C[C@]12CC[C@H](OC(C)=O)CC1=CCC1C2CC[C@@]2(C)C1CCC21OCCO1 (some centres undefined)	DT40 TDP1 no CPT inconclusive, TDP1 cell CPT inconclusive
Cc1ccc(-c2nc(NC(=O)CSc3nnc4scc(-c5ccccc5)n34)ns2)cc1	DT40 TDP1 no CPT 21µM, TDP1 cell CPT 18µM
CCn1c(-c2cccc(OC)c2)nc2cc(NC(C)=O)cc(C(=O)N3CCC[C@H]3C(=O)OC)c21	none (no result: TGFb SMAD3 inh, HepG2 tox, ATXN2 expr inh)
Cc1cc(Cl)ccc1OCC(=O)N(Cc1ccco1)Cc1ccccc1F	DT40 TDP1 no CPT 16µM, TDP1 cell CPT inconclusive (no result: S2 tox, ATXN2 expr inh)
Cc1nc2cc(NC(=O)C3CC34CCN(Cc3ccc(O)c(Cl)c3)CC4)ccc2s1 (centres undefined)	none (no result: TGFb SMAD3 inh, HepG2 tox, ATXN2 expr inh)
CCOC(=O)c1c(NC(=O)COC(=O)CCCOc2ccc(OC)cc2)sc(C(=O)NC)c1C	none
O=C(COC(=O)c1ccccc1)NCC1COc2ccccc2O1 (centres undefined)	S2 tox inconclusive (no result: ATXN2 expr inh)
CCC[n+]1c(/C=C/c2c(OC)cc(OC)cc2OC)ccc2ccccc21	DT40 TDP1 no CPT 0.0891µM, TDP1 cell CPT 0.112µM (no result: S2 tox, ATXN2 expr inh)
CC1Nc2ncnc(N3CCc4ccccc4C3)c2N(Cc2ccc(Br)cc2)C1=O (centres undefined)	DT40 TDP1 no CPT 23µM, TGFb SMAD3 inh inconclusive, S2 tox inconclusive, ATXN2 expr inh inconclusive, TDP1 cell CPT 16µM
COc1cc(/C=C/C(=O)O)cc(S(=O)(=O)Nc2cccc(SC)c2)c1OC	S2 tox inconclusive
C=CCc1cc(/C=C2/NC(=O)N(CC)C2=O)cc(OCC)c1OCc1ccc(C(=O)O)cc1	DT40 TDP1 no CPT inconclusive, ATXN2 expr inh inconclusive, TDP1 cell CPT inconclusive
CNC(=O)c1ccc(Nc2nnc(-c3ccc(C)c(S(=O)(=O)N(C)C)c3)c3ccccc23)cc1	DT40 TDP1 no CPT inconclusive, TGFb SMAD3 inh inconclusive, S2 tox inconclusive
O=C(c1ccc(S(=O)(=O)c2cccc(Cl)c2)c([N+](=O)[O-])c1)N1CCN(Cc2ccccc2)CC1	DT40 TDP1 no CPT 5.8µM, TGFb SMAD3 inh inconclusive, S2 tox inconclusive, ATXN2 expr inh inconclusive, TDP1 cell CPT 3.66µM
O=Cc1ccc(OCCCOc2cccc3cccnc23)cc1	DT40 TDP1 no CPT inconclusive (no result: ATXN2 expr inh)
CC(C)C[C@H](NC(=O)Nc1ccc(Oc2ccccc2)cc1)C(=O)O	none
COc1ccc([C@H]2N[C@]3(CCCN(Cc4ccco4)C3=O)[C@H]3C(=O)N(Cc4ccccc4)C(=O)[C@@H]23)cc1	none
CCOC(=O)/C=C/C(=O)Nc1ccccc1C(=O)NC1CCCCC1	DT40 TDP1 no CPT inconclusive, TDP1 cell CPT inconclusive
Cc1ccc(NC(=O)COC(=O)Cn2ccc(C(F)(F)F)n2)cc1Cl	none
Cc1ccc(C)c(S(=O)(=O)NCc2ccc(C(=O)NCc3ccccn3)cc2)c1	none
Cc1ccc(Cn2c(SCC(=O)NCc3ccccc3Cl)nc3ccsc3c2=O)cc1	DT40 TDP1 no CPT 21µM, TDP1 cell CPT inconclusive (no result: S2 tox, ATXN2 expr inh)
